# From PubChem BioAssay (NCI)
# Compounds without any hit were thinned out: in the full panel of roughly 83,000, 20% have a hit.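 Treatment: one concentration, 48 hours, 96-well format. Scoring: percent growth, with anything below 10 considered active.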 A number with no mark means an inactive call. Activity calls are given as the source filed them.
# Columns and labels:
# Assay in all cases: NCI-60 one-dose screen, 48 h (100 = growth as untreated, 0 = no growth, -100 = all killed)
# Details in all cases: 10 µM unless noted
# [1] = system: DU-145 prostate
# [2] = system: K-562 leukemia
# [3] = system: MALME-3M melanoma
# [4] = system: MDA-MB-231 breast
# [5] = system: RXF 393 renal
# [6] = system: SF-268 CNS
# [7] = system: SF-295 CNS
# [8] = system: SF-539 CNS
# [9] = system: UACC-257 melanoma
# [10] = system: M14 melanoma
# [11] = system: HCT-15 colon
# [12] = system: HT29 colon
# [13] = system: SNB-75 CNS
# [14] = system: SNB-19 CNS
# [15] = system: U251 CNS
# [16] = system: PC-3 prostate
# [17] = system: SK-MEL-5 melanoma
# [18] = system: UACC-62 melanoma
# [19] = system: LOX IMVI melanoma
# [20] = system: SK-MEL-28 melanoma
Compound,growth [1],growth [2],growth [3],growth [4],growth [5],growth [6],growth [7],growth [8],growth [9],growth [10],growth [11],growth [12],growth [13],growth [14],growth [15],growth [16],growth [17],growth [18],growth [19],growth [20]
COc1cc(OC)c(/C=C/C(=O)c2c(O)cc(OC)c(C3CCN(C)CC3)c2OC)c(OC)c1,-36.2% (active),9.67% (active),-92.2% (active),-68.1% (active),-75.1% (active),-70.9% (active),-79.9% (active),-91.4% (active),-81.7% (active),-92.7% (active),-58.1% (active),-73.4% (active),-8.19% (active),-55.9% (active),-85.6% (active),-16.1% (active),-99% (active),-83.9% (active),-93.3% (active),–
CCCCC#Cc1c(I)n(C)c(=O)[nH]c1=O,20.8%,-43.7% (active),-85.4% (active),-67.7% (active),-81.7% (active),26.5%,92.3%,66.7%,-48.4% (active),-7.41% (active),-92.5% (active),-75.3% (active),82.6%,99.7%,2.73% (active),60.2%,62.5%,-13.5% (active),-63.7% (active),-85.6% (active)
CCN(CC)CCN1C(=O)c2c(c(C)c3c(oc4ccc(OC)cc43)c2C)C1=O,94.1%,90.5%,91.9%,96.3%,82.2%,94.9%,105%,94.1%,101%,103%,90%,87.5%,116%,88%,87.3%,90.7%,82.7%,97%,93.3%,–
Cc1nn(-c2ccccc2)c(N)c1N=C1NC(=O)/C(=C/c2ccc(Br)cc2)S1,96.4%,58.8%,93.8%,86%,151%,81.6%,87.2%,83.4%,111%,89.9%,81.5%,106%,85.2%,73.5%,77.1%,74%,99%,77.6%,90.4%,94.5%
NC(=O)c1c(NC(=O)c2cccs2)sc2c1CCC(=O)C2,80.3%,10.3%,67%,26.1%,46.4%,30.3%,86.9%,-3.38% (active),63.7%,26.1%,16.2%,46.3%,28.3%,40.2%,14.9%,10.5%,71.5%,4.69% (active),30.3%,50.7%
CC1C(/C=N/NC(N)=S)C(C#N)(C#N)C1(C#N)C#N (configuration not stated),96.8%,84.1%,103%,106%,106%,91.4%,107%,111%,96.3%,102%,109%,110%,92.7%,101%,102%,92.9%,104%,96.9%,109%,116%
COc1ccc(C[n+]2c3ccccc3n3c4ccc(N)cc4ccc32)c(OC)c1OC,81%,42%,49.6%,75.5%,69.7%,35%,65.6%,52.2%,3.35% (active),87.5%,101%,39.2%,61.4%,15.5%,8.81% (active),43.3%,42.6%,60.1%,85.2%,64.5%
CCCCNc1cc(-c2cn[nH]c2-c2cc(C)cc(OC)c2)nc(-c2cccnc2)n1,93.6%,80.1%,100%,69.8%,71.9%,98.4%,91.5%,81.7%,110%,98.7%,82.7%,95.1%,76.2%,95.6%,87.3%,80.9%,77.4%,80.2%,91.2%,–
